# S2 tox – reduces viability in counter-screen for ATXN expression inhibitors. S2 cells (HEK-293 line with an ATXN2-luciferase reporter) viability, CellTiter-Fluor protease fluorescence, 24 h. Potency, µM (series often up to 56.7 µM), most hits filed as cytotoxic. 400,000 tested, 0.49% active. AID 651635; also: nearly all actives have a fitted effect of over 40% in size
# Anesthetic bind – candidate novel general anesthetic via apoferritin binding. P02791. apoferritin/1-aminoanthracene competitive binding, fluorescence. Potency, µM (doses to about 77.5 µM), without a hit: at the highest dose activity change, negative = displacement, most hits filed as inhibitors. 350,000 tested, 0.074% active. AID 485281; also: % is scaled to controls: 0 for no effect and ±100 for the full control effect; nearly all actives have a fitted effect of over 20% in size
# Target sequence (P02791 2-175 limits assumed): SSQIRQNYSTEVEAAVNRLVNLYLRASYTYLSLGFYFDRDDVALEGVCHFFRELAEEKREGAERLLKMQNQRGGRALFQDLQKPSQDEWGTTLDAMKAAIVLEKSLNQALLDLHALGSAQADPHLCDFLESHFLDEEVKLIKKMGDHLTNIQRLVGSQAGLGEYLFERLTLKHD
#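 10 uM apoferritin + 50% sat. 1-AMA, PBS; cpd 10 min RT; Ex380/Em535 endpoint; normalized to free probe vs complex; 4-param Hill fit; propofol titration as pos. ctrl.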
# TGFb inhibitor – blocks TGF-b signaling; HepG2 CAGA-GFP TGF-b/SMAD3 reporter, GFP fluorescence, 18 h; TGF-beta stimulated, 500 pg/mL final; Potency, µM (series often up to 46.1 µM), for the others: at the highest dose activity, negative = inhibition, hits mostly inhibitors; 410,000 tested, 1.2% active; also: % is scaled to controls: 0 for no effect and ±100 for the full control effect; nearly all actives have a fitted effect of over 65% in size
#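 HEPG2 CAGA-GFP reporter cells (1000/well, DMEM with 1% FBS) received compounds, then recombinant TGF-beta at 500 pg/mL final for 18 hours at 37 degrees C. Per-cell GFP summed per well was normalised to unstimulated and stimulated DMSO controls before curve fitting.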
# HepG2 tox – kills HepG2 cells in TGF-b inhibitor counter-screen | Potency, µM (series often up to 46.1 µM), inactives show at the highest dose activity change, negative = cytotoxicity, actives largely listed as cytotoxic | 410,000 tested, 0.76% active | HepG2 CAGA-GFP viability, ATP luminescence, 18 h | AID 588856
#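 CellTiter-Glo luminescence gave cytotoxicity after 18 hours at 37 degrees C. The cells were HepG2 CAGA-GFP in 1% FBS DMEM, stimulated with 500 pg/mL TGF-beta after compound addition. %Activity was normalised to no-cell wells (complete cell-killing) and DMSO (no toxicity), and curves were fitted and classified.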
# ATXN2 expr inh – reduces ATXN2 reporter expression in HEK-293 cells; 360,000 tested, 0.72% active; Potency, µM (highest dose often 57 µM), without a hit: at the highest dose activity change, negative = inhibition, most hits filed as inhibitors; AID 1745845; HEK-293 ATXN2-luciferase reporter, luminescence, 24 h; also: % is scaled to controls: 0 for no effect and ±100 for the full control effect; nearly all actives have a fitted effect of over 55% in size
#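 ATXN2-luciferase reporter cells (luciferase flanked by upstream and downstream ATXN2 gene portions) were treated 24 h at 37 °C with compounds at up to 57 uM. SteadyGlo luminescence gave expression; GF-AFC fluorescence gave viability.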
# An asterisk follows results filed as active; i = inactive; u = inconclusive; x = not tested or not shown; ! = a repeat was not active; [ ] = remark or other dose. Shown are actives, neighbours in structure and some others; about 2.4% of the full set was active somewhere. Calls follow the shape of the dose curve; as a rule, active = well fitted curve in the direction sought with a large enough effect; inconclusive = small, poorly fitted or top-dose-only effect, or another doubt; inactive = no such curve, though single readings can be large; an effect the other way counts as inactive or inconclusive. Potency is read from the fitted curve at half-maximal effect.
SMILES,S2 tox,Anesthetic bind,TGFb inhibitor,HepG2 tox,ATXN2 expr inh
CCC1C(=O)NCCN1Cc1ccc2c(c1)CN(Cc1ccc(OC)c(OC)c1)CCO2 (stereo not given),i,x,x,x,x
CC(C)C(N)c1csc(Nc2cc(Oc3ccccc3)ncn2)n1 (stereo not given),u,x,-16%,-16%,-13%
CCOc1ccc(/C=C/c2ccc3ccccc3[n+]2C)cc1OCC,x,x,0%,-4%,x
CCc1cc(-c2oncc2-c2ccc(OC)cc2)c(O)cc1OC,x,-22%,x,x,x
COc1ccc(NC(=O)C(=O)NCC(c2ccco2)N2CCc3ccccc3C2)cc1OC (stereo not given),i,x,2.5µM*,-23%,-4%
CC(C)c1ccc(C2Sc3ccccc3NC3=C2C(=O)c2ccccc23)cc1 (stereo not given),x,-4%,x,-36%,x
O=C(CN1C(=O)NC2(CCc3ccccc32)C1=O)Nc1ccccc1C(F)(F)F (stereo not given),i,x,2%,0%,-6%
CCOc1ccc(S(=O)(=O)NCCc2csc(-c3ccc(Cl)cc3)n2)cc1,u,0%,11µM*,-67%,u
CC1CCC(C(C)C)C(OC(=O)Cn2c(-c3ccc(Cl)cc3)[n+](C)c3ccccc32)C1 (stereo not given),u,2%,u,11µM*,u
NCCCC[C@H](NC(=O)[C@@H]1CCCN1C(=O)[C@@H]1CSSC[C@H](NC(=O)CNC(=O)CNC(=O)CN)C(=O)N[C@@H](Cc2ccc(O)cc2)C(=O)N[C@@H](Cc2ccccc2)C(=O)N[C@@H](CCC(N)=O)C(=O)N[C@@H](CC(N)=O)C(=O)N1)C(=O)NCC(N)=O,i,x,x,x,x
CC(C)C[C@@H](CO)N(Cc1ccccc1)S(=O)(=O)N(Cc1ccccc1)[C@H](CO)CC(C)C,u,x,11µM*!,-115%,u
CC1=NN(c2ccccc2)C(=O)/C1=C\C=C\c1ccccc1,u,-3%,8.9µM*,-56%,u
CC1(C)N=C(N)N=C(N)N1c1ccc(OCC(=O)N2CCOCC2)c(Cl)c1,i,x,-5%,0.1µM*,x
Cc1ccc(Sc2nnc(Cc3ccccc3)c3ccccc23)cc1,i,u,14µM*,18µM*,u
CN(C(=O)C=Cc1ccco1)c1ccccc1,i,x,-5%,-55%,1%
CN(C)C(=O)c1ccc2c(c1[N+](=O)[O-])C(=O)c1ccccc1C2=O,i,1%,10µM*,-46%,29%
COc1cc(CNCCCN2CCOCC2)cc(Br)c1OCc1ccc(Cl)cc1,x,u,u,-117%,21µM*
Cc1ccsc1CN1CCc2nnc(CCNC(=O)c3ccc(F)cc3)n2CC1,i,x,x,x,x
O=C(NNC(=O)c1cccnc1SCc1cccc([N+](=O)[O-])c1)c1ccccn1,i,-13%,u,-18%,7.9µM*
Cc1nc(Nc2ccncc2)c2oc3ccccc3c2n1,u,-13%,-12%,-30%,u
CS(=O)(=O)c1ccc(C(=O)OCC(=O)N2CCCC2)cc1[N+](=O)[O-],x,x,11µM*,-102%,x
C=CC[C@H](CC(=O)N(CCO)Cc1ccccc1)C(=O)NC[C@H](OC(=O)[C@@H](CC=C)Cc1ccc(F)cc1)c1ccccc1,25µM*,x,u,-40%,u
CCOc1cc(N2CCOCC2)c(OCC)cc1NC(=O)CN1C(=O)N(C)C2(CCCCC2)C1=O,i,x,-4%,0%,-2%
COc1ccc(/C=N/Nc2snc(SC)c2C#N)cc1OC,i,-22%,27%,2%,42%
CC1CC(C)CN(CCCNS(=O)(=O)c2cc(Br)cc3c2N(C(=O)C2CC2)CC3)C1 (stereo not given),i,-4%,11%,4µM*,-16%
SMILES,S2 tox,Anesthetic bind,TGFb inhibitor,HepG2 tox,ATXN2 expr inh
C=CC[C@H](CC(=O)N(CCO)Cc1ccccc1)C(=O)N[C@H](COC(=O)[C@H](CC=C)CC(=O)OC(C)(C)C)Cc1c[nH]c2ccccc12,22µM*,x,u,4%,u
C#CC(=O)N(c1ccc(OC)c(OC)c1)C(C(=O)NC1CCCC1)c1cccs1 (stereo not given),x,7%,u,13µM*,u
C#CCOCCOCCOCCNc1nc(N2CCN(C(=O)CCCCCCCCCCNC(=O)[C@H]([C@@H](C)CC)n3cc(CCCCN=C(N)N)nn3)CC2)nc(N2CCN(C(=O)CCCCCCCCCCNC(=O)[C@H](CCCCN)n3cc(C)nn3)CC2)n1,20µM*,x,16µM*,11µM*,25µM*
O=C(CN1CCCC1)Nc1ccc(-c2nc3cc(NC(=O)CN4CCCC4)ccc3o2)cc1,13µM*,1%,u,-36%,u
FC(F)(F)c1cccc(NC(=S)N(CCCN2CCCC2)Cc2cccn2Cc2ccc(Cl)cc2)c1,28µM*,-20%,u,13µM*,16µM*
O=C(Nc1cc(Cl)ccc1O)c1cc(-c2ccc3c(c2)OCO3)on1,i,2%,-3%,-22%,57%
CCOC(=O)/C(=C/c1ccc(OC(F)F)cc1)C1=Nn2c(nnc2-c2ccc(Cl)cc2)SC1,7.9µM*,x,u,3.2µM*,10µM*
O=C(COC(=O)c1ccc([N+](=O)[O-])o1)Nc1ccc(N2CCOCC2)cc1,i,x,-10%,-20%,8%
Cc1nc2sccn2c1CN1CCC2(CC1)CC2C(=O)Nc1ccc2c(c1)OCO2 (stereo not given),i,x,x,x,x
COc1ccc2cc([S+]([O-])Cc3ncc(C)c(OC)c3C)nc2c1,x,x,x,x,21%
CN(C)CCCNc1nc2cc(-c3cccc(Cl)c3)sc2c(=O)n1C,u,x,u,11µM*,u
CCCCCCCCCC[n+]1ccc(/C=C/c2c[nH]c3ccccc23)c2ccccc21,x,x,7.1µM*,13µM*,x
c1ccc(CNc2nc(NCc3ccccc3)c3ccccc3n2)cc1,x,-8%,u,-112%,u
CC1=CC(=O)c2ccccc2C1=O,i,-6%,u,16µM*!,24µM*!
Cc1ccc(N(C(=O)Cc2cccs2)C(C(=O)NC2CCCCC2)c2ccccn2)cc1C (stereo not given),28µM*,-16%,u,-53%,-17%
Cc1ccc([C@H]2C[C@@H](O)[C@H](n3cc(-c4ccc(F)cc4)nn3)CN2C(=O)C2CCCCC2)cc1,x,x,13µM*,-32%,u
COc1cccc(N2C(N)=NC(N)=NC2(C)C)c1,i,-5%,-4%,-42%,18%
O=C(c1cccnc1)N(Cc1ccccc1)C(c1ccccc1)c1nc2ccccc2[nH]1 (stereo not given),u,x,2%,1%,49%
Cc1cc(SCC(=O)N/N=C/c2ccccc2C(=O)O)c(C)cc1Br,i,-2%,1%,-3%,15%
CS(=O)(=O)c1ccc(C(=O)NCCN2C(=O)S/C(=C\c3cccnc3)C2=O)cc1[N+](=O)[O-],x,-10%,14µM*,-142%,x
Nc1nc(CCl)nc(Nc2ccccc2)n1,x,-6%,u,-60%,u
C=CCNc1nc(NCC=C)nc(N2CCN(C(c3ccc(F)cc3)c3ccc(F)cc3)CC2)n1,i,x,x,x,-27%

# Bioassay records as filed in PubChem.
